The source made the active and inactive calls.
Legend:
[1] = binders of probe aFSTL3 on microarray, primary screen, stem cell growth factor project, biochemical, small-molecule microarray, fluorescence 635/667 (AID 1064); conditions: higher = more signal;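 further: measures binding of the biotinylated anti-FSTL3 antibody to printed compounds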
[2] = binders from COS7 lysate, DM2A8 probe, primary screen, torsin A project, cell lysate, small-molecule microarray, fluorescence 635/667 (AID 1065); conditions: higher = more signal, COS7 lysate expressing mutant human TOR1A
[3] = binders of probe aFGF2 on microarray, primary screen, stem cell growth factor project, biochemical, small-molecule microarray, fluorescence 635/667 (AID 1067); conditions: higher = more signal;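 further: measures binding of biotinylated aFGF2 protein to printed compounds on slides; z-score merges feature fluorescence and signal-to-noise across triplicate slides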
[4] = binders of probe aFGF10 on microarray, primary screen, stem cell growth factor project, biochemical, small-molecule microarray, fluorescence 635/667 (AID 1071); conditions: higher = more signal;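 further: score merges 667 nm spot intensity and signal to noise from triplicate slides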
[5] = molecular target: Neurogenic locus notch homolog protein 2 (Homo sapiens) (UniProt Q04721); experiment: Notch2 binders on small-molecule microarrays, primary screen, biochemical, small-molecule microarray, 635 nm fluorescence, stem cell growth factors (AID 1073); conditions: Notch2 binding, higher = more signal
[6] = molecular target: Pro-neuregulin-1, membrane-bound isoform (Homo sapiens) (UniProt Q02297); experiment: NRG1 binders on small-molecule microarrays, primary screen, psychiatric disease protein project, biochemical, small-molecule microarray, fluorescence 635/667 (AID 1075); conditions: NRG1 binding, 635 nm fluorescence, higher = more signal;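 further: score combines 667 nm spot fluorescence with signal to noise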
Pro-neuregulin-1, membrane-bound isoform (Homo sapiens), sequence (Q02297 whole entry, looked up, the tested form may be a part, canonical isoform): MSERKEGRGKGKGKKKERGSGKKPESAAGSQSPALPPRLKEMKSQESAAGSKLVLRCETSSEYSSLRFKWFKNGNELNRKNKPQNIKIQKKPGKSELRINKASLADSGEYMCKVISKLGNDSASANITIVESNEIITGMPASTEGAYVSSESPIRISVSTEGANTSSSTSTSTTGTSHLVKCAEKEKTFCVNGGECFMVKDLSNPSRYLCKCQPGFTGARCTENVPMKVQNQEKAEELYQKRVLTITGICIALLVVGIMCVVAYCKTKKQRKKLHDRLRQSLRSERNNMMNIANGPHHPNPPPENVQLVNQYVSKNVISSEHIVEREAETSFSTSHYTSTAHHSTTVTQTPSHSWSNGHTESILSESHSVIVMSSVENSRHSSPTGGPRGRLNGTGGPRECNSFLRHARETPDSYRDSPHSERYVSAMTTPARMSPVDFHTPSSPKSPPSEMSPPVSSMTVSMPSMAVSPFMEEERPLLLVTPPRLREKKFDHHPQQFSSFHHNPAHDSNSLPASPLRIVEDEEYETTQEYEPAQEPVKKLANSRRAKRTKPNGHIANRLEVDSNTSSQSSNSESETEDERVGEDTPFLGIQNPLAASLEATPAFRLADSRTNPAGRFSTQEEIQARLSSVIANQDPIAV

[7] = system: Neuregulin-1 EGF-like domain; experiment: binders of neuregulin-1 EGF-like domain, primary screen, biochemical, small-molecule microarray, 635 nm fluorescence (AID 1081); conditions: small-molecule microarray binding, higher = more signal;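 further: binding of the protein to compounds printed on small-molecule microarray slides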
[8] = FRG1 promoter luciferase signal modulators, primary screen, FRG1 inhibition for FSHD, cell-based, C2C12 myotubes, firefly/Renilla luciferase, luminescence (AID 1084); conditions: higher = more signal, called active from +8 up or from −8 down
[9] = binders of probe aFST on microarray, primary screen, stem cell growth factor project, biochemical, small-molecule microarray, fluorescence 635/667 (AID 1086); conditions: higher = more signal;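 further: score merges 667 nm fluorescence with signal-to-noise of each printed compound spot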
[10] = binders of probe aHhip on microarray, primary screen, stem cell growth factor project, biochemical, small-molecule microarray, fluorescence 635/667 (AID 1087); conditions: higher = more signal;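 further: score merges spot fluorescence at 667nm with spot signal to noise ratio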
[11] = system: PRMT1 (protein arginine N-methyltransferase 1); experiment: PRMT1 binders on small-molecule microarrays, primary screen, biochemical, small-molecule microarray, 635 nm fluorescence (AID 1088); conditions: small-molecule microarray binding, higher = more signal;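 further: binding of Prmt1 protein to compounds spotted on small-molecule microarray slides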
[12] = yeast growth modulation, basal conditions, primary screen, YJM789 clinical isolate, OD600, 24 h (AID 1089);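 further: growth of clinical yeast isolate S. cerevisiae YJM 789 seeded 1000 cells per well; test concentration not given here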; conditions: S. cerevisiae YJM789 growth, higher = more signal, called active from +8 up or from −8 down
[13] = fission yeast growth modulation, primary screen, strain 972, OD600, 24 h, no modulator (AID 1090);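 further: basal condition with compound alone and no growth modifier present; test concentration not given here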; conditions: S. pombe 972 growth, higher = more signal, called active from +8 up or from −8 down
[14] = S. cerevisiae growth modulation with rapamycin, primary screen, strain BY4716, OD600, 96 h (AID 1091); conditions: higher = more signal, called active from +8 up or from −8 down; further: test concentration not given here
[15] = molecular target: Torsin-1A-interacting protein 2 (Homo sapiens) (UniProt Q8NFQ8); experiment: LULL1 binders on small-molecule microarray, primary screen, cell lysate, human LULL1 lysate, 635/667 nm fluorescence (AID 1092); conditions: hLULL1 lysate binding, 635 nm fluorescence, higher = more signal;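 further: probe is lysate of COS7 cells overexpressing human LULL1; score merges per-feature 667 nm fluorescence with signal-to-noise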
Torsin-1A-interacting protein 2 (Homo sapiens), sequence (Q8NFQ8 whole entry, looked up): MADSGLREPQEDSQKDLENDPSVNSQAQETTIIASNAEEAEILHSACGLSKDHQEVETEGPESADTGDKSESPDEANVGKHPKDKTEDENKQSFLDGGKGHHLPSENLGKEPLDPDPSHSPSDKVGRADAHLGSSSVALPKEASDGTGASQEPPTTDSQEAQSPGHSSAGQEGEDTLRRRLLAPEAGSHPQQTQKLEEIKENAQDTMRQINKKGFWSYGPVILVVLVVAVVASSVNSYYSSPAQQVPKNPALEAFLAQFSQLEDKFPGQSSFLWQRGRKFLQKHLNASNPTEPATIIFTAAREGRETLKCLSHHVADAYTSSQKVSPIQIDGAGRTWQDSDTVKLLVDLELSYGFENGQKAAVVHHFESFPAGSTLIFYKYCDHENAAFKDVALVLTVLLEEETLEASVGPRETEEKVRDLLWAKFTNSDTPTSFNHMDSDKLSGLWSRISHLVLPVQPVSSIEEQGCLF

[16] = E. coli growth modulation, two-sided OD650, primary screen, E. coli filamentation project, strain DRC41, 24 h (AID 1093); conditions: OD650, 24 h, higher = more signal, called active from +8 up or from −8 down;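 further: MC1000 strain lacking acrAB efflux and sulA so SOS filamentation is blocked; test concentration not given here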
[17] = small-molecule microarray binders of probe aLefty2, primary screen, biochemical, biotinylated probe, 635/667 nm fluorescence (AID 1094); conditions: higher = more signal;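 further: score merges spot fluorescence near 667 nm with spot signal-to-noise ratio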
[18] = system: Noggin (protein binding on small-molecule microarray); experiment: Noggin binders on small-molecule microarray, primary screen, biochemical, 635/667 nm fluorescence (AID 1095); conditions: 635 nm fluorescence, higher = more signal;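 further: score merges 667 nm feature fluorescence with signal to noise over triplicate slides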
[19] = molecular target: Neurogenic locus notch homolog protein 3 (Homo sapiens) (UniProt Q9UM47); experiment: NOTCH3 binders on small-molecule microarray, primary screen, biochemical, 635/667 nm fluorescence (AID 1096); conditions: NOTCH3 binding, 635 nm fluorescence, higher = more signal
Neurogenic locus notch homolog protein 3 (Homo sapiens), sequence (Q9UM47 whole entry, looked up): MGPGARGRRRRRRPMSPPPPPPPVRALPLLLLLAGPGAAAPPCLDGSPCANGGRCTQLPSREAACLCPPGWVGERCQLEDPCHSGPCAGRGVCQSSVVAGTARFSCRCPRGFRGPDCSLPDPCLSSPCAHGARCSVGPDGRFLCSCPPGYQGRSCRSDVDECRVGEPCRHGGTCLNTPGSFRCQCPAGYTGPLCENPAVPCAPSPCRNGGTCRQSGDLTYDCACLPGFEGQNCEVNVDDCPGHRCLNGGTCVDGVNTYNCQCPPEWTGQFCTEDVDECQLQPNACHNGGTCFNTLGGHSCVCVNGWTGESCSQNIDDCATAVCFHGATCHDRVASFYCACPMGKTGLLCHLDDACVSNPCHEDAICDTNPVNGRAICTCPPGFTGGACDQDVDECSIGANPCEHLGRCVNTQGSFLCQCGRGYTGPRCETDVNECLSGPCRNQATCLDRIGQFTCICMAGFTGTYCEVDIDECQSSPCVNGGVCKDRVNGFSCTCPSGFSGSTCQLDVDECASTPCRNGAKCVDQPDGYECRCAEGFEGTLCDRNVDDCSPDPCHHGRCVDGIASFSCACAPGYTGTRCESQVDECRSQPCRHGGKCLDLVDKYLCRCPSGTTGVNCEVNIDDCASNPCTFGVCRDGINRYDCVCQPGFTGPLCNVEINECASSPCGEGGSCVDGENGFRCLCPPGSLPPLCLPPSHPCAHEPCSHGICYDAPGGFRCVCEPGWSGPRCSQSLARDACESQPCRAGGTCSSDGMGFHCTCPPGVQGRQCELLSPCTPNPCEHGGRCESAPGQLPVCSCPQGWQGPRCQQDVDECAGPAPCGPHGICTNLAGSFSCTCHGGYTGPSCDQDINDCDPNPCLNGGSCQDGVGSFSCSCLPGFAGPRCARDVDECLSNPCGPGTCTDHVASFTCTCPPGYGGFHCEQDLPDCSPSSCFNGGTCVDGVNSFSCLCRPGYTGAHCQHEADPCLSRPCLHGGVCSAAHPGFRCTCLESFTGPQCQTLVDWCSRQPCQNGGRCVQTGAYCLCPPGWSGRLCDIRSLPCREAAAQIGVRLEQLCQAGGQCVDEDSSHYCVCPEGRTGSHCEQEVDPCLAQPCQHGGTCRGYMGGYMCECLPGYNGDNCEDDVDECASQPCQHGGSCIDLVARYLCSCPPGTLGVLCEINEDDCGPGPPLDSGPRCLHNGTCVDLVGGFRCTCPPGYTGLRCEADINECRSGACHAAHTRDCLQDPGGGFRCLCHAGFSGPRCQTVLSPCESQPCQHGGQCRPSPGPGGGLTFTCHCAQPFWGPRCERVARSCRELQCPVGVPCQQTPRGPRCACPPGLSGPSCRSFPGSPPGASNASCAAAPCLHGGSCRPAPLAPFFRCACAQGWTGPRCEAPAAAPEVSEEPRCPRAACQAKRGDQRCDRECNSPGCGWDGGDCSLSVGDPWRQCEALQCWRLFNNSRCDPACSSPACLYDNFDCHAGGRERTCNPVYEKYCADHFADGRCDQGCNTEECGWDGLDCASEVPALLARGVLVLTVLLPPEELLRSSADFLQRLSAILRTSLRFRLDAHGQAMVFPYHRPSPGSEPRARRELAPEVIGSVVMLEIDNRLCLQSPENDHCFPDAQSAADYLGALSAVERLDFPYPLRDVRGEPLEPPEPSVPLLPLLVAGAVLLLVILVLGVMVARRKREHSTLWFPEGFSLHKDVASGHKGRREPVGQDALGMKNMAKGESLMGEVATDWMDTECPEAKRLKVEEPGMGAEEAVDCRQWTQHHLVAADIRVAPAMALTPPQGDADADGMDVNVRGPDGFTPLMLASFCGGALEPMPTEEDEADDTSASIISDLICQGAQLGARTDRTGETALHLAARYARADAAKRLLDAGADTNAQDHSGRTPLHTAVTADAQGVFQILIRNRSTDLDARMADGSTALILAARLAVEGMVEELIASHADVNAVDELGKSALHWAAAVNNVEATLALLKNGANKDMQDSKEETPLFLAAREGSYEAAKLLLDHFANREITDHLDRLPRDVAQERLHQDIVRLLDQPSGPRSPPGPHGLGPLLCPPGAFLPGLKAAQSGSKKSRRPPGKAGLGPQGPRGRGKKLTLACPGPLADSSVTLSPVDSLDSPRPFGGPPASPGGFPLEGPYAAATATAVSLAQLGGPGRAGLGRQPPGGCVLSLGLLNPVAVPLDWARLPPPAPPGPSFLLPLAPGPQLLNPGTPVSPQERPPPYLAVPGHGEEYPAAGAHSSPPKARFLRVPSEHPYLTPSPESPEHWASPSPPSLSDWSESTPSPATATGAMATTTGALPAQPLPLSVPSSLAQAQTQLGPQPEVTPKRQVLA

[20] = small-molecule microarray binders of probe aEGFR, primary screen, biochemical, biotinylated probe, 635/667 nm fluorescence (AID 1097); conditions: higher = more signal;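 further: probe is a biotinylated anti-EGFR antibody binding compounds printed on slides; score combines fluorescence near 667 nm and signal to noise of each spot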

| SMILES | composite z-score [1] | composite z-score [2] | composite z-score [3] | composite z-score [4] | composite z-score [5] | composite z-score [6] | composite z-score [7] | z-score [8] | composite z-score [9] | composite z-score [10] | composite z-score [11] | z-score [12] | z-score [13] | z-score [14] | composite z-score [15] | z-score [16] | composite z-score [17] | composite z-score [18] | composite z-score [19] | composite z-score [20] |
| --- | --- | --- | --- | --- | --- | --- | --- | --- | --- | --- | --- | --- | --- | --- | --- | --- | --- | --- | --- | --- |
| CC(c1ccccc1)C(O)C1C=CC2C(=O)N(C)C(=O)C2N1N(c1ccccc1)c1ccccc1 (stereo not given) | 1 | 0.23 | 0.0395 | -0.167 | 1.08 | 0.504 | 1.03 | -0.206 (inactive) | 0.657 | -0.0024 | 0.396 | 0.414 (inactive) | 0.184 (inactive) | 1.27 (inactive) | 1.65 | -1.1 (inactive) | 0.424 | -0.959 | 0.363 | -0.0322 |
| O=C1O[C@@H](c2ccccc2)[C@@H](c2ccccc2)N2[C@@H](c3ccc(O)cc3)[C@]3(C(=O)Nc4ccc(C#CC5(O)CCCCCC5)cc43)[C@@H](C(=O)Nc3nc4ccccc4s3)[C@H]12 | -0.128 | 0.91 | 0.0759 | 0.814 | 1.49 | 1.16 | 0.994 | -0.253 (inactive) | 1.12 | 1.71 | 1.54 | 0.775 (inactive) | -0.399 (inactive) | 1.06 (inactive) | 2.56 | 2.03 (inactive) | 0.718 | 1.26 | 1.07 | 0.267 |
| CCCCCCc1nc(C2CC2)c(C)c2c1[Si](C(C)C)(C(C)C)OC2 | 0.411 | 0.159 | -0.167 | -0.588 | -0.923 | -0.322 | -0.629 | -0.139 (inactive) | -0.266 | -0.0672 | -1.09 | -2.2 (inactive) | -3.58 (inactive) | -1.75 (inactive) | -0.492 | 1.69 (inactive) | -0.0591 | 0.168 | -1.26 | -0.202 |
| O=C(O)[C@@H]1Cc2c([nH]c3ccccc23)[C@@H](c2ccccc2)N1 | -0.675 | -0.15 | -0.109 | 0.35 | 0.464 | 0.144 | 0.125 | -0.608 (inactive) | 0.084 | -0.0522 | -0.645 | -0.0524 (inactive) | -0.474 (inactive) | -0.731 (inactive) | 0.249 | 0.294 (inactive) | -0.106 | 0.483 | 0.46 | -0.046 |
| O=C(CS)NCCCCCNC(=O)[C@H]1C[C@H]2C(=O)N3CCC[C@H]3C(=O)N2[C@H]1c1ccc(O)cc1 | 0.305 | 0.0424 | -0.0363 | -0.267 | -0.231 | 0.873 | 1.25 | 0.393 (inactive) | -0.339 | 0.0274 | -0.183 | -0.0414 (inactive) | -1.25 (inactive) | 0.0236 (inactive) | 0.0874 | 1.62 (inactive) | -0.0961 | 0.0529 | -1.17 | -0.184 |
| C[C@H]1C2[C@H](Cc3ccccc3)NC(=O)[C@]23C(=O)N[C@H](Cc2ccccc2)C(=O)N[C@@H](Cc2ccccc2)C(=O)NC/C=C\C/C=C/C3[C@@H]2O[C@]12C (stereo not given in full) | -0.446 | 0.107 | -0.147 | 0.388 | 0.155 | -0.384 | -0.199 | -0.293 (inactive) | -0.137 | 0.122 | -0.0599 | -0.371 (inactive) | -0.246 (inactive) | -0.639 (inactive) | 0.168 | 1.25 (inactive) | -0.0882 | -0.152 | 0.367 | -0.113 |
| O=C(N1CCCCC1)[C@@]1(CCS(=O)(=O)c2ccccc2)N=C(c2ccc(OCCCO)cc2)O[C@H]1c1ccccc1 | 0.151 | 0.529 | 0.236 | 0.685 | 1.4 | 0.0933 | 1.23 | -0.144 (inactive) | 1.51 | -0.0645 | 1.24 | -0.418 (inactive) | -0.938 (inactive) | 30.4 (active) | 3.63 | 0.943 (inactive) | 0.0971 | 0.688 | 1.12 | -0.0828 |
| O=C(NCC(O)CO)[C@]1(Cc2ccccc2)N=C(c2ccc(OCCCO)cc2)O[C@@H]1c1ccccc1 (stereo not given in full) | 1.09 | 2.15 | -0.104 | -0.512 | 0.271 | 0.951 | 0.868 | -1.63 (inactive) | 0.864 | 0.189 | 1.26 | -1 (inactive) | -1.56 (inactive) | -1.81 (inactive) | 3.43 | 0.897 (inactive) | 0.595 | -0.574 | -0.0954 | 0.107 |
| COCCOC(=O)N1C(=O)[C@@]2(c3cc(C#CC4(O)CCCCCC4)ccc31)[C@H](C(=O)N1CCCCCCC1)[C@H]1C(=O)O[C@H](c3ccccc3)[C@H](c3ccccc3)N1[C@@H]2c1ccc(O)cc1 | 3.29 | 0.536 | 0.416 | 0.345 | 0.899 | 0.768 | 1.2 | -0.492 (inactive) | 2.81 | 1.11 | 1.56 | -0.971 (inactive) | -1.1 (inactive) | 0.772 (inactive) | 2.86 | 2.34 (inactive) | 0.873 | 0.906 | 0.995 | 0.67 |
| Cc1ccc(S[C@]2(C(=O)O)CC(=O)N(Cc3cc(C(F)(F)F)cc(C(F)(F)F)c3)[C@@H]2c2ccc(CO)cc2I)cc1 | 0.793 | 0.0039 | -0.103 | 0.002 | -1.18 | 1.28 | 0.603 | 0.419 (inactive) | -0.292 | 0.0373 | 1.33 | -0.455 (inactive) | -2.26 (inactive) | 2.31 (inactive) | 1.59 | 0.663 (inactive) | 0.107 | -1.49 | -0.913 | -0.264 |

Source: PubChem BioAssay
